Data from PubChem BioAssay.
Calls of active or inactive are those of the source.

Assays:
[1] = binders of probe aFSTL3 on microarray, primary screen, stem cell growth factor project, biochemical, small-molecule microarray, fluorescence 635/667 (AID 1064); conditions: higher = more signal;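 note: measures binding of the biotinylated anti-FSTL3 antibody to printed compounds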
[2] = binders from COS7 lysate, DM2A8 probe, primary screen, torsin A project, cell lysate, small-molecule microarray, fluorescence 635/667 (AID 1065); conditions: higher = more signal, COS7 lysate expressing mutant human TOR1A
[3] = binders of probe aFGF2 on microarray, primary screen, stem cell growth factor project, biochemical, small-molecule microarray, fluorescence 635/667 (AID 1067); conditions: higher = more signal;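 note: measures binding of biotinylated aFGF2 protein to printed compounds on slides; z-score merges feature fluorescence and signal-to-noise across triplicate slides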
[4] = binders of probe aFGF10 on microarray, primary screen, stem cell growth factor project, biochemical, small-molecule microarray, fluorescence 635/667 (AID 1071); conditions: higher = more signal;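 note: score merges 667 nm spot intensity and signal to noise from triplicate slides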
[5] = target: Neurogenic locus notch homolog protein 2 (Homo sapiens) (UniProt Q04721); assay: Notch2 binders on small-molecule microarrays, primary screen, biochemical, small-molecule microarray, 635 nm fluorescence, stem cell growth factors (AID 1073); conditions: Notch2 binding, higher = more signal
[6] = target: Pro-neuregulin-1, membrane-bound isoform (Homo sapiens) (UniProt Q02297); assay: NRG1 binders on small-molecule microarrays, primary screen, psychiatric disease protein project, biochemical, small-molecule microarray, fluorescence 635/667 (AID 1075); conditions: NRG1 binding, 635 nm fluorescence, higher = more signal;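 note: score combines 667 nm spot fluorescence with signal to noise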
[7] = test system: Neuregulin-1 EGF-like domain; assay: binders of neuregulin-1 EGF-like domain, primary screen, biochemical, small-molecule microarray, 635 nm fluorescence (AID 1081); conditions: small-molecule microarray binding, higher = more signal;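 note: binding of the protein to compounds printed on small-molecule microarray slides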
[8] = FRG1 promoter luciferase signal modulators, primary screen, FRG1 inhibition for FSHD, cell-based, C2C12 myotubes, firefly/Renilla luciferase, luminescence (AID 1084); conditions: higher = more signal, called active from +8 up or from −8 down
[9] = binders of probe aFST on microarray, primary screen, stem cell growth factor project, biochemical, small-molecule microarray, fluorescence 635/667 (AID 1086); conditions: higher = more signal;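 note: score merges 667 nm fluorescence with signal-to-noise of each printed compound spot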
[10] = binders of probe aHhip on microarray, primary screen, stem cell growth factor project, biochemical, small-molecule microarray, fluorescence 635/667 (AID 1087); conditions: higher = more signal;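 note: score merges spot fluorescence at 667nm with spot signal to noise ratio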
[11] = test system: PRMT1 (protein arginine N-methyltransferase 1); assay: PRMT1 binders on small-molecule microarrays, primary screen, biochemical, small-molecule microarray, 635 nm fluorescence (AID 1088); conditions: small-molecule microarray binding, higher = more signal;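 note: binding of Prmt1 protein to compounds spotted on small-molecule microarray slides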
[12] = yeast growth modulation, basal conditions, primary screen, YJM789 clinical isolate, OD600, 24 h (AID 1089);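 note: growth of clinical yeast isolate S. cerevisiae YJM 789 seeded 1000 cells per well; test concentration not given here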; conditions: S. cerevisiae YJM789 growth, higher = more signal, called active from +8 up or from −8 down
[13] = fission yeast growth modulation, primary screen, strain 972, OD600, 24 h, no modulator (AID 1090);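 note: basal condition with compound alone and no growth modifier present; test concentration not given here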; conditions: S. pombe 972 growth, higher = more signal, called active from +8 up or from −8 down
[14] = S. cerevisiae growth modulation with rapamycin, primary screen, strain BY4716, OD600, 96 h (AID 1091); conditions: higher = more signal, called active from +8 up or from −8 down; note: test concentration not given here
[15] = target: Torsin-1A-interacting protein 2 (Homo sapiens) (UniProt Q8NFQ8); assay: LULL1 binders on small-molecule microarray, primary screen, cell lysate, human LULL1 lysate, 635/667 nm fluorescence (AID 1092); conditions: hLULL1 lysate binding, 635 nm fluorescence, higher = more signal;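 note: probe is lysate of COS7 cells overexpressing human LULL1; score merges per-feature 667 nm fluorescence with signal-to-noise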
[16] = E. coli growth modulation, two-sided OD650, primary screen, E. coli filamentation project, strain DRC41, 24 h (AID 1093); conditions: OD650, 24 h, higher = more signal, called active from +8 up or from −8 down;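 note: MC1000 strain lacking acrAB efflux and sulA so SOS filamentation is blocked; test concentration not given here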
[17] = small-molecule microarray binders of probe aLefty2, primary screen, biochemical, biotinylated probe, 635/667 nm fluorescence (AID 1094); conditions: higher = more signal;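 note: score merges spot fluorescence near 667 nm with spot signal-to-noise ratio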
[18] = test system: Noggin (protein binding on small-molecule microarray); assay: Noggin binders on small-molecule microarray, primary screen, biochemical, 635/667 nm fluorescence (AID 1095); conditions: 635 nm fluorescence, higher = more signal;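 note: score merges 667 nm feature fluorescence with signal to noise over triplicate slides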
[19] = target: Neurogenic locus notch homolog protein 3 (Homo sapiens) (UniProt Q9UM47); assay: NOTCH3 binders on small-molecule microarray, primary screen, biochemical, 635/667 nm fluorescence (AID 1096); conditions: NOTCH3 binding, 635 nm fluorescence, higher = more signal
[20] = small-molecule microarray binders of probe aEGFR, primary screen, biochemical, biotinylated probe, 635/667 nm fluorescence (AID 1097); conditions: higher = more signal;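 note: probe is a biotinylated anti-EGFR antibody binding compounds printed on slides; score combines fluorescence near 667 nm and signal to noise of each spot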

Neurogenic locus notch homolog protein 2 (Homo sapiens), sequence (Q04721 whole entry, looked up, canonical isoform): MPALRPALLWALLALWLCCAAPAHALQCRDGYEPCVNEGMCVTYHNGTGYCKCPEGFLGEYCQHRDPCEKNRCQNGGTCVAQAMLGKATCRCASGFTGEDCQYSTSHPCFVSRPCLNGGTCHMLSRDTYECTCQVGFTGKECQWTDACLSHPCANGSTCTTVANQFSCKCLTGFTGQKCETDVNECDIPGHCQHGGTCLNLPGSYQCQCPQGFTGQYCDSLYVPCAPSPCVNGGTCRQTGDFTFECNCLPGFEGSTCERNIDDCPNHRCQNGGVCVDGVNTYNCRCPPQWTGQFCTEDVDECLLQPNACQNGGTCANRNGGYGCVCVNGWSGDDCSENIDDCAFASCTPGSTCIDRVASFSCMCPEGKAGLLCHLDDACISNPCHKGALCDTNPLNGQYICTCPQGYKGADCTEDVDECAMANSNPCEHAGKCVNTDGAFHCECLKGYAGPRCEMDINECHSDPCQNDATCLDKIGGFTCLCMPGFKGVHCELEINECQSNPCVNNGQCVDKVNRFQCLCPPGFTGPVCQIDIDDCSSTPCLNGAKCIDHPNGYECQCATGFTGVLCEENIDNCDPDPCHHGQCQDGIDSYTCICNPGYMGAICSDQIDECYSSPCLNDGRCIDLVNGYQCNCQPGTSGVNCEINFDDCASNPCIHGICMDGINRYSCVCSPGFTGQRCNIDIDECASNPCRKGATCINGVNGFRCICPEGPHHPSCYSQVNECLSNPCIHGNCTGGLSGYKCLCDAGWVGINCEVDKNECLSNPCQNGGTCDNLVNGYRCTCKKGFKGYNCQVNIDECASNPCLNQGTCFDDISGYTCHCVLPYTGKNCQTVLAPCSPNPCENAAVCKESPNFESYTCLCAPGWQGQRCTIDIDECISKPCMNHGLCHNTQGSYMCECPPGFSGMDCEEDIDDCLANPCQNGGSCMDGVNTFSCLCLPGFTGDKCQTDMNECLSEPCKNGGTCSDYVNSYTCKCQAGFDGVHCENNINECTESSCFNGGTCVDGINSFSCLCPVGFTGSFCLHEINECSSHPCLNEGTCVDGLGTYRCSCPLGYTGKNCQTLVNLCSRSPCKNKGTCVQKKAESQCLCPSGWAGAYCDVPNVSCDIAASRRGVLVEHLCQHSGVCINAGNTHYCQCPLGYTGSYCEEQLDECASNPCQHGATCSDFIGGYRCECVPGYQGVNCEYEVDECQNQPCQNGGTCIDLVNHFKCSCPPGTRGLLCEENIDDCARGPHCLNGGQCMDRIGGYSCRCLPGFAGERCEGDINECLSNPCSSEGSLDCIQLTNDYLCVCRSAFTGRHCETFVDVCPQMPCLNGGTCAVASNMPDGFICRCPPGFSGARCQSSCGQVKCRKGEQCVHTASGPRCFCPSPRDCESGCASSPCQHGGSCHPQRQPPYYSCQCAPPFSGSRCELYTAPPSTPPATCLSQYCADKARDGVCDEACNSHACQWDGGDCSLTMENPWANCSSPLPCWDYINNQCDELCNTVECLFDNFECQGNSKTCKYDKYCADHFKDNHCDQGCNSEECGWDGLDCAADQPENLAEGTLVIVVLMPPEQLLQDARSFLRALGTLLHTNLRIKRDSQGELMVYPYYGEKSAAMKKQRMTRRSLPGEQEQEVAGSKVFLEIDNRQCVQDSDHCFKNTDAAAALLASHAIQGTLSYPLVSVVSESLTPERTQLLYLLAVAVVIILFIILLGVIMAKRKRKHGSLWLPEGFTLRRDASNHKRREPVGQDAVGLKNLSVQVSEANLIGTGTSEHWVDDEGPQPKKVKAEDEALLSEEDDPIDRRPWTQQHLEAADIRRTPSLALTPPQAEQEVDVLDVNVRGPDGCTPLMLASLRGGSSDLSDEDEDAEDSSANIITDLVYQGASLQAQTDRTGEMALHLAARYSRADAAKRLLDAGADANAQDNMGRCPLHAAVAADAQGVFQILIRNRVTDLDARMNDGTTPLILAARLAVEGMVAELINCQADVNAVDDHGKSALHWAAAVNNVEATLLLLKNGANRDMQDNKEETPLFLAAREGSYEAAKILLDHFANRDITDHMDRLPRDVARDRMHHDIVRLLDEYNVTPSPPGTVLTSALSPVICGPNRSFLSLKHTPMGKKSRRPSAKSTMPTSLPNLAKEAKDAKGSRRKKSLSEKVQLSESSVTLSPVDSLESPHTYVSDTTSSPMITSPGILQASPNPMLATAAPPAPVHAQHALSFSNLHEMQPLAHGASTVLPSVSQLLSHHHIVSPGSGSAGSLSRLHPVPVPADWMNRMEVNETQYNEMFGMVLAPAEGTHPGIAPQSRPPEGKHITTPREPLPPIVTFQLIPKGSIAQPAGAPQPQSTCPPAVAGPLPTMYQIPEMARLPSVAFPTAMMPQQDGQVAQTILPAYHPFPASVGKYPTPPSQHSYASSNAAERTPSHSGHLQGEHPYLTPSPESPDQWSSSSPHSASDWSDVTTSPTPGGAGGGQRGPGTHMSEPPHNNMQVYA
Neurogenic locus notch homolog protein 3 (Homo sapiens), sequence (Q9UM47 whole entry, looked up): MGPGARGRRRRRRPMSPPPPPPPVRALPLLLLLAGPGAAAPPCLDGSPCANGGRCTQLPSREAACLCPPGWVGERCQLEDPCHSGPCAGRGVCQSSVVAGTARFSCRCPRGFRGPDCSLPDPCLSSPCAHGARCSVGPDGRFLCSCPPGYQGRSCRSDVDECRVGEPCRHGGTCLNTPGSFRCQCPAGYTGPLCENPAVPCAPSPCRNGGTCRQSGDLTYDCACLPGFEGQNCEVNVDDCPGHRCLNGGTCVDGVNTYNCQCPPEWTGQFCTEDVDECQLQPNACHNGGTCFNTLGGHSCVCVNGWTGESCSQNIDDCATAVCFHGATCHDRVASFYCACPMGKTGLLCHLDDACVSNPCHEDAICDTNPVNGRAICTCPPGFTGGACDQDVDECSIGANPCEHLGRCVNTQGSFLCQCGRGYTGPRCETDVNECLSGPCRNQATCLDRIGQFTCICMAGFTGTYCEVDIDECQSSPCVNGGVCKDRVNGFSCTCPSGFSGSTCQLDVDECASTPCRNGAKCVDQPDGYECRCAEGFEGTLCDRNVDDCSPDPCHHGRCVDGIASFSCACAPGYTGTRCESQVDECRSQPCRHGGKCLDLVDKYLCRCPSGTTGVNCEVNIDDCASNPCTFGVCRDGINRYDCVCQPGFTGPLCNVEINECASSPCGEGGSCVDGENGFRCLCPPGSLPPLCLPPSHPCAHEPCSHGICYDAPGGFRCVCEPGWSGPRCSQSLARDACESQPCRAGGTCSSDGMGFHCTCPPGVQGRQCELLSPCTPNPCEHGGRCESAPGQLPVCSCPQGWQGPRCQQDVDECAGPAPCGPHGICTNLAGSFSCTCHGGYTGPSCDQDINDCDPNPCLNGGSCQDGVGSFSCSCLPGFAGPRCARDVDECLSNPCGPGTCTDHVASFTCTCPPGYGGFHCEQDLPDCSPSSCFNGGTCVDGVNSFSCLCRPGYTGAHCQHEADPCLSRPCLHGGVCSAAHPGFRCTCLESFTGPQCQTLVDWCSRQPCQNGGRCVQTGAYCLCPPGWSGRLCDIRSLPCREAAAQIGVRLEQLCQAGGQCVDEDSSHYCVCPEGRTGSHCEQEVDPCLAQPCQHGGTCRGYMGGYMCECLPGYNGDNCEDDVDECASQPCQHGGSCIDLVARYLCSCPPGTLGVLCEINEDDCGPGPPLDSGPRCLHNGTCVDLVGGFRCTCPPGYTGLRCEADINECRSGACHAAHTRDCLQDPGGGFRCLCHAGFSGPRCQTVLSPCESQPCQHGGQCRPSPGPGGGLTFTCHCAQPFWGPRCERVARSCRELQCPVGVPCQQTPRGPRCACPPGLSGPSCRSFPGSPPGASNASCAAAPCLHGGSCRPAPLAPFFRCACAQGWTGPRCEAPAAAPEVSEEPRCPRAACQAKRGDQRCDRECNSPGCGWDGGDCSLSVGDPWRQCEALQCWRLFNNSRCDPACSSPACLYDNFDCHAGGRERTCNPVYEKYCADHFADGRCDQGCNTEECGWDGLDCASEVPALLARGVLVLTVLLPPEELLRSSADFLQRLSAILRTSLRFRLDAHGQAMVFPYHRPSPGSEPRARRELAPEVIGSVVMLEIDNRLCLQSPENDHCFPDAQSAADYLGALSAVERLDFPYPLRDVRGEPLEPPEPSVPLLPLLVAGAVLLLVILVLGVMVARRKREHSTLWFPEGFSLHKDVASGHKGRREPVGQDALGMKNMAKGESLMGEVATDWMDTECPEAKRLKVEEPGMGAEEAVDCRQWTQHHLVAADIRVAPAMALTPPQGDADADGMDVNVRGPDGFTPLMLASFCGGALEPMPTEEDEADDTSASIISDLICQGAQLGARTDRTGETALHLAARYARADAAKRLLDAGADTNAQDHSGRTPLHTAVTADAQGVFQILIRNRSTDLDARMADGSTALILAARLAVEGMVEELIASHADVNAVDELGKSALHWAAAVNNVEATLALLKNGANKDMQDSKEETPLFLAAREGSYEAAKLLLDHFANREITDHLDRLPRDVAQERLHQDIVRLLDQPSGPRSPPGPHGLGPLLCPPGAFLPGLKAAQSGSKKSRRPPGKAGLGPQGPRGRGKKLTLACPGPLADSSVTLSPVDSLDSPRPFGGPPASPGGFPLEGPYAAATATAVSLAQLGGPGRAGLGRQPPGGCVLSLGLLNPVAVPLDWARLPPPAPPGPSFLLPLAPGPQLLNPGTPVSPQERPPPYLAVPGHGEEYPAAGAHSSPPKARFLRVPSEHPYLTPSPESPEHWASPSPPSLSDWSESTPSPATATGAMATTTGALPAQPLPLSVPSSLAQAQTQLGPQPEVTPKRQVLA

Structure (SMILES)	composite z-score [1]	composite z-score [2]	composite z-score [3]	composite z-score [4]	composite z-score [5]	composite z-score [6]	composite z-score [7]	z-score [8]	composite z-score [9]	composite z-score [10]	composite z-score [11]	z-score [12]	z-score [13]	z-score [14]	composite z-score [15]	z-score [16]	composite z-score [17]	composite z-score [18]	composite z-score [19]	composite z-score [20]
O=C/C=C/c1ccc(-c2ccccc2)cc1	0.4	-0.0761	-0.0785	0.182	-0.327	-0.727	-0.836	2.7 (inactive)	-0.0543	0.21	-0.645	-25.4 (active)	-19.9 (active)	-5.08 (inactive)	-0.7	-0.168 (inactive)	-0.103	-0.339	-0.586	-0.15
C[C@]1(C(=O)O)c2ccccc2C(=O)N(Cc2cc(C(F)(F)F)cc(C(F)(F)F)c2)[C@H]1c1ccc(CO)cc1	-0.0018	-0.48	-0.152	0.159	-0.0211	-0.179	0.0653	0.192 (inactive)	0.192	-0.236	1.43	0.652 (inactive)	0.559 (inactive)	-0.754 (inactive)	0.834	0.305 (inactive)	-0.141	0.414	0.483	-0.186
C=C[C@H](C)[C@@H](OC(=O)Nc1ccc(SC)cc1)c1ccc(OCCO)cc1	0.169	0.378	-0.0408	0.0044	-0.421	0.99	1.26	5.34 (inactive)	0.0372	-0.264	0.191	0.613 (inactive)	-0.583 (inactive)	1.92 (inactive)	1.84	0.441 (inactive)	-0.0391	1.05	0.487	-0.225
COC(=O)[C@@]1(Cc2ccccc2)[C@H]2c3cc(C(=O)N(C)C)n(Cc4nc5ccccc5[nH]4)c3C[C@H]2CN1C(=O)c1ccccc1	1.1	1.08	0.214	0.572	1.77	2.12	1.33	-1.3 (inactive)	1.37	-0.315	0.964	-0.895 (inactive)	0.338 (inactive)	-0.678 (inactive)	3.5	0.914 (inactive)	0.718	-0.307	1.06	0.135
C=CC[C@]1(C(=O)NCCN2CCOCC2)N=C(c2ccc(OCCCO)cc2)O[C@H]1c1ccccc1	-0.038	0.422	-0.0691	0.571	0.862	0.0304	1.25	1.37 (inactive)	1.18	-0.479	1.17	-1.24 (inactive)	-0.577 (inactive)	-1.15 (inactive)	2.65	0.0059 (inactive)	0.0365	0.816	-0.398	0.174
COc1ccc([Si](C)(C)[C@H]2[C@H](CC(=O)N(CCO)Cc3ccccc3)O[C@@]3(C(=O)N(Cc4cccc(N5CCCCC5=O)c4)c4ccccc43)[C@@H]2C)cc1	-0.4	1.12	-0.0557	0.141	0.262	0.535	0.907	-2.71 (inactive)	0.0417	-0.166	1.45	-1.68 (inactive)	-0.0671 (inactive)	2.14 (inactive)	0.876	1.27 (inactive)	-0.0719	0.659	0.604	-0.045
C=C(/C=C\CNS(=O)(=O)c1ccc(C)cc1)[C@H](O)[C@H]1CCCN1S(=O)(=O)c1ccccc1[N+](=O)[O-]	-0.0107	0.014	-0.114	0.108	0.361	0.618	0.577	-4.49 (inactive)	-0.105	0.0373	-0.196	1.89 (inactive)	1.09 (inactive)	35.1 (active)	0.782	0.753 (inactive)	-0.139	0.177	0.221	-0.0567
C[C@@]1([C@@H](NS(=O)(=O)c2cccc3cccnc23)c2ccc(-c3ccccc3)cc2)C[C@H]1C1CCCCC1	0.299	0.0816	0.163	-0.0733	0.983	0.609	0.809	-0.365 (inactive)	-0.244	0.0446	0.79	0.523 (inactive)	0.381 (inactive)	1.41 (inactive)	2.47	-1.89 (inactive)	0.134	-0.0642	0.818	-0.0316
C=CCC(OC(C)=O)[C@@H]1[C@@H](N(Cc2cccc3ccccc23)C(=O)c2ccc(C)cc2)c2cc(OCCCO)ccc2N1C(=O)Cc1ccc2ccccc2c1 (stereo not given in full)	0.151	-0.124	0.0348	0.021	-0.0785	-0.158	-0.665	-2.29 (inactive)	0.0338	0.127	-0.52	-1.8 (inactive)	-0.825 (inactive)	-0.614 (inactive)	0.318	1.17 (inactive)	-0.113	-0.206	0.141	-0.184
